Test results reported in PubChem BioAssay (EPA / NIEHS).
Inconclusive results are not listed. The source made the active and inactive calls. How the source made its calls, unless noted: active means hit-call score of the fitted dose curve at least 0.9, where 1 is the maximum; inconclusive means response in the unintended direction; inactive means score below 0.9.

How the values were obtained:
THRB (gene 7068) [1] = molecular target: THRB (gene 7068) (UniProt P10828); experiment: TOX21_TRB_COA_Agonist_Followup_ratio: Tox21 Thyroid Hormone Receptor beta Agonism through Coactivator Recruitment Follow-Up Assay, Ratio (AID 2283963; active means hit-call score of the fitted dose curve at least 0.9, where 1 is the maximum; inactive means score below 0.9)
In short: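 Signal is the 520/495 nm emission ratio (excitation 340 nm), scaled between DMSO-only wells as 0% and T3 wells as 100%. It reflects fluorescein-labeled SRC-2 peptide recruitment to GST-TRβ ligand-binding domain detected via terbium anti-GST antibody.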

[2] = molecular target: Retinoic acid receptor RXR-alpha (Homo sapiens) (UniProt P19793); experiment: TOX21_TR_RXR_BLA_Agonist_Followup_ratio: Tox21 Thyroid Hormone Receptor beta Retinoid X Receptor alpha (RXRa) Agonism Beta-lactamase (BLA) Follow-Up Assay, Ratio (AID 2283968)
From the text: GeneBLAzer RXRa-UAS-bla HEK293T assay (RXRa-bla) (ThermoFisherScientific Catalog No. K1697) was run in qHTS 1536 well format as a secondary assay for specificity of response in the TOX21_TR_GH3_LUC_Agonist assay.TOX21_TR_RXR_BLA_Agonist_Followup_ratio is an assay readout measuring reporter gene via receptor activity and designed using inducible reporter (beta lactamase induction) detected with GAL4 b-lactamase reporter gene. The signal is derived from the ratio of cleaved (ch2) to uncleaved (ch1) reporter gene substrate used as the measure of target activity.Data from the assay component TOX21_TR_RXR_BLA_Agonist_Followup_ratio was analyzed into 1 assay endpoint. This assay endpoint, TOX21_TR_RXR_BLA_Agonist_Followup_ratio, was analyzed in the positive analysis fitting direction relative to DMSO as the negative control and baseline of activity. […] Furthermore, this assay endpoint can be referred to as a primary readout, because this assay has produced multiple assay endpoints and this ratio serves a reporter gene function to understand target activity. […]
After5-h incubation at 37C/5% CO2 for cell attachment, 23 nL of follow-up compounds dissolved in DMSO, 11 concentrations in triplicate, and the positive control (9-cis retinoic acid) were transferred to the assay plates using a Pintool station. […] Data were expressed as the ratio of 460:530 nm.

[3] = TOX21_TR_RXR_BLA_Agonist_Followup_viability: Viability Assessment in the Tox21 Thyroid Hormone Receptor beta Retinoid X Receptor alpha (RXRa) Agonism Beta-lactamase (BLA) Follow-Up Assay (AID 2283970)
In short: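 In qHTS format, RXRa-bla HEK293T cells (2,500/well) received compound for 16h. ATP content was then measured with CellTiter-Glo, and responses were fitted bidirectionally relative to DMSO controls.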

[4] = CCTE_Harrill_HTTr_Viability_DMEM_6hr: (Pilot) CCTE's 6-hour Cell Viability Assessment for the High-Throughput Transcriptomics (HTTr) Platform, in MCF-7 cells cultured in DMEM + 10% fetal bovine serum, Harrill Lab (AID 2283973; active means hit-call score of the fitted dose curve at least 0.9, where 1 is the maximum; inactive means score below 0.9)
In short: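 MCF-7 cells in DMEM + 10% FBS, eight-point dilution series, 6 h exposure. Membrane integrity by propidium iodide exclusion with high-content imaging; bidirectional fit versus DMSO.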

[5] = CCTE_Harrill_HTTr_Viability_DMEM_12hr: (Pilot) CCTE's 12-hour Cell Viability Assessment for the High-Throughput Transcriptomics (HTTr) Platform, in MCF-7 cells cultured in DMEM + 10% fetal bovine serum, Harrill Lab (AID 2283974; active means hit-call score of the fitted dose curve at least 0.9, where 1 is the maximum; inactive means score below 0.9)
In short: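 MCF-7 cells in DMEM + 10% FBS exposed 12 h to an eight-point dilution series; membrane integrity scored by propidium iodide exclusion with high-content imaging, bidirectional fitting versus DMSO.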

THRA (gene 7067) = THRA (gene 7067) (UniProt P10827); experiment: TOX21_TRA_COA_Antagonist_Followup_ratio: Tox21 Thyroid Hormone Receptor alpha Antagonism through Coactivator Recruitment Follow-Up Assay, Ratio (AID 2283953)
From the text: TOX21_TRa_COA_Antagonist_Followup is a secondary assay for specificity for the TOX21_TR_GH3_LUC_Agonist assay. The LanthaScreen TR-FRET TR coactivator assay kits were used to determine TR activity in a cell-free functional assay. A time-resolved fluorescence resonance energy transfer (TR-FRET) signal was indicative of coactivator (SRC-2) recruitment.TOX21_TRA_COA_Antagonist_Followup_ratio is assay component calculated in the TOX21_TRA_COA_Antagonist_Followup assay. The TR-FRET ratio of acceptor emission (ch2) to donor emission (ch1) is indicative of the resonance energy transfer to the fluorescein tag on the coactivator peptide following recruitment to the receptor.Data from the assay component TOX21_TRA_COA_Antagonist_Followup_ratio was analyzed into 1 assay endpoint. This assay endpoint, TOX21_TRA_COA_Antagonist_Followup_ratio, was analyzed in the positive analysis fitting direction relative to DMSO as the negative control and baseline of activity. Using a type of inducible reporter, loss-of-signal activity can be used to understand changes in the reporter gene as they relate to the gene THRA. Furthermore, this assay endpoint can be referred to as a primary readout, because this assay has produced multiple assay endpoints and this ratio serves a reporter gene function to understand target activity. […]

THRB (gene 7068) [6] = molecular target: THRB (gene 7068) (UniProt P10828); experiment: TOX21_TRB_BLA_Antagonist_Followup_ratio: Tox21 Thyroid Hormone Receptor beta Antagonism Beta-lactamase (BLA) Follow-Up Assay, Ratio (AID 2283958)
From the text: The GeneBLAzer TRb-UAS-bla HEK293T assay kit for human TRb (ThermoFisherScientific Catalog No. K1684) was used as a secondary assay for specificity (TRb-bla).This assay contained the ligand-binding domain (LBD) of the human TRb fused to the DNA-binding domain of GAL4 stably integrated in the GeneBLAzer UAS-bla HEK293Tcell line. The reporter gene, b-lactamase, is under the transcriptional control of a UAS that binds the GAL4 DNA-binding domain. A cell viability assay was run in parallel for these cells as well using the CellTiter-Glo viability assay kit.TOX21_TRB_BLA_Antagonist_Followup_ratio is an assay readout measuring reporter gene via receptor activity and designed using inducible reporter (beta lactamase induction) detected with GAL4 b-lactamase reporter gene. The signal is derived from the ratio of cleaved (ch2) to uncleaved (ch1) reporter gene substrate used as the measure of target activity.Data from the assay component TOX21_TRB_BLA_Antagonist_Followup_ratio was analyzed into 1 assay endpoint. This assay endpoint, TOX21_TRB_BLA_Antagonist_Followup_ratio, was analyzed in the positive analysis fitting direction relative to DMSO as the negative control and baseline of activity. Using a type of inducible reporter, loss-of-signal activity can be used to understand changes in the reporter gene as they relate to the gene THRB. […]

[7] = TOX21_TRB_BLA_Antagonist_Followup_viability: Viability Assessment in the Tox21 Thyroid Hormone Receptor beta Antagonism Beta-lactamase (BLA) Follow-Up Assay (AID 2283961)
In short: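 TRβ-bla HEK293T (human TRβ LBD fused to GAL4 DBD), 3,000 cells/well, 2% charcoal-stripped FBS, phenol red-free medium; 18 h compound exposure, 37C; CellTiter-Glo 30 min RT; luminescence, loss-of-signal readout.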

THRB (gene 7068) [8] = molecular target: THRB (gene 7068) (UniProt P10828); experiment: TOX21_TRB_COA_Antagonist_Followup_ratio: Tox21 Thyroid Hormone Receptor beta Antagonism through Coactivator Recruitment Follow-Up Assay, Ratio (AID 2283967)
In short: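 Cell-free TR-FRET: GST-TRb LBD (5.0 nM) with fluorescein-SRC-2 peptide (200 nM) and Tb anti-GST antibody (2 nM), 0.10% BSA. 520:495 nm emission ratio normalized to DMSO (0%) and T3 (100%).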

[9] = molecular target: Retinoic acid receptor RXR-alpha (Homo sapiens) (UniProt P19793); experiment: TOX21_TR_RXR_BLA_Antagonist_Followup_ratio: Tox21 Thyroid Hormone Receptor beta Retinoid X Receptor alpha (RXRa) Antagonism Beta-lactamase (BLA) Follow-Up Assay, Ratio (AID 2283972)
In short: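 HEK293T RXRa-bla, 2% charcoal-stripped FBS medium, 16 h compound exposure at 37C, qHTS 11 conc x3. CCF4 FRET ratio ch2/ch1 (460:530), DMSO = baseline, loss-of-signal fit.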

Sequence of THRB (gene 7068) (P10828 whole entry, looked up, the tested form may be a part): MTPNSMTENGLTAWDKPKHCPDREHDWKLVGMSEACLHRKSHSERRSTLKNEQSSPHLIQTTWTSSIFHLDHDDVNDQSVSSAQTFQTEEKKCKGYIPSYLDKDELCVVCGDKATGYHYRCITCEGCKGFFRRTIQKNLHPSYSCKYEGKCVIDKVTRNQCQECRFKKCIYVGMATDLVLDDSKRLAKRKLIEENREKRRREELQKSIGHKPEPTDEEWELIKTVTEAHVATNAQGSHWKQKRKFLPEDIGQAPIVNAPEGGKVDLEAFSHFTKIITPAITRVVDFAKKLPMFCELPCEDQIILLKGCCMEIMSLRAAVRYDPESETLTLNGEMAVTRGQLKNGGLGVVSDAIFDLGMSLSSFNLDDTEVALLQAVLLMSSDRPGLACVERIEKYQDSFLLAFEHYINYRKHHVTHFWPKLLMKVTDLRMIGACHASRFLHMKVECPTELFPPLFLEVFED
Sequence of Retinoic acid receptor RXR-alpha (Homo sapiens) (P19793 whole entry, looked up, the tested form may be a part): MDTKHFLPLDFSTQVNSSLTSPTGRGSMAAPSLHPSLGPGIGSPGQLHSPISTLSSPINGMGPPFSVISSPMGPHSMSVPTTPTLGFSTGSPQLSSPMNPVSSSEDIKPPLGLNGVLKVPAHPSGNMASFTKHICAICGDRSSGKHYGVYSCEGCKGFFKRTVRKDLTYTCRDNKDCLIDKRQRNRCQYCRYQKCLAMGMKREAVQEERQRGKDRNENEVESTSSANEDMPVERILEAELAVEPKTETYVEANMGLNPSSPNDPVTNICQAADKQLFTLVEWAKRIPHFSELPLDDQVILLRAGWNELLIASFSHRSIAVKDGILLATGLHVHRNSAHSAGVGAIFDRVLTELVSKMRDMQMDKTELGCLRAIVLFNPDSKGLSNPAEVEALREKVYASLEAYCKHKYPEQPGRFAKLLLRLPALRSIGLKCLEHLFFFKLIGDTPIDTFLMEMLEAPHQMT
Sequence of THRA (gene 7067) (P10827 whole entry, looked up): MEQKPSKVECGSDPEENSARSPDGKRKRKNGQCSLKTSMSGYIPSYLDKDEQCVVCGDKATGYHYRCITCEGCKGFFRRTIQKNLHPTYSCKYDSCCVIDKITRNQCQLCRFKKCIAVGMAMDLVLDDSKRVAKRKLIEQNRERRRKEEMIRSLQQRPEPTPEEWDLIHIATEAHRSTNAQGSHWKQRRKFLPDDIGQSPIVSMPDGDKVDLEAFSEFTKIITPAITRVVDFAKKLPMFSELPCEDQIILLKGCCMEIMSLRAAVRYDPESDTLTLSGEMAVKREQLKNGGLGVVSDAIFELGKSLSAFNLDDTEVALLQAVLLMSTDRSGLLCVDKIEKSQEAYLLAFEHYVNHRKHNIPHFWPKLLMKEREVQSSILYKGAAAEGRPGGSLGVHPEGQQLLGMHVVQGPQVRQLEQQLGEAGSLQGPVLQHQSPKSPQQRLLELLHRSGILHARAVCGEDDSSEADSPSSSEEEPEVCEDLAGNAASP

CC(C)=CCC/C(C)=C\CO
outcome (THRB (gene 7068) [1]): inactive
outcome [2]: inactive
outcome [3]: inactive

CC[C@H](C)C(=O)O[C@H]1C[C@@H](C)C=C2C=C[C@H](C)[C@H](CC[C@@H]3C[C@@H](O)CC(=O)O3)[C@H]21
outcome [4]: inactive
outcome [5]: inactive

CC(C)c1cccc(C(C)C)c1N1C(=O)c2ccc(O)cc2C1=O
outcome (THRA (gene 7067)): inactive
AC50 (THRB (gene 7068) [6]): 8.53 µM (active)
outcome [7]: inactive
outcome (THRB (gene 7068) [8]): inactive
outcome [9]: inactive

CCC(C)(C)C(=O)O[C@H]1C[C@@H](C)C=C2C=C[C@H](C)[C@H](CC[C@@H]3C[C@@H](O)CC(=O)O3)[C@H]21
outcome [4]: inactive
outcome [5]: inactive
